Each structure is given as a SMILES string. In all, about 300,000 compounds went through this assay and about 37,000 (12%) were called active. Rule as the data show it: active = max response mostly above about 13% (no sharp cut-off); inactive = mostly below about 14%. For the sample, actives were picked, then their nearest neighbours and some compounds at random.

The test can be described thus: Cycloheximide Counterscreen for Small Molecule Inhibitors of Shiga Toxin. Also: read at 38.3 µM for the half of the compounds with a filed dose; 0% is about no effect. As to conditions: cell reporter, cycloheximide protein synthesis inhibition counterscreen; stronger effect = higher value. On the technique in general: Counterscreens check selectivity or assay interference.
Consider `CCCCC(=O)Nc1cc(C)c2c(=O)oc3ccccc3c2n1`, for which the max response is 10.7% (inactive). For the compound `Cc1cccc(NC(=O)c2nc[nH]c2C(=O)NCC(=O)OCc2ccccc2)c1`, the max response was 1.03% (inactive). `CN(CC(=O)NCc1ccncc1)S(=O)(=O)c1ccc(Br)cc1`: the max response is -0.724% (inactive).

With `COc1ccc(OC)c(CNC(=O)Cn2nc(C)c3c(C)n(-c4ccc(C)cc4)nc3c2=O)c1`, the max response was 2.16% (inactive). Under `CC(C)(C)NC(=O)C(=O)NN=C1CCCCCCC1` stands 17.4% (inactive).

`CSc1ncccc1C(=O)NCc1ccccc1Cl`: the max response was 2.57% (inactive). `COc1ccc(S(=O)(=O)NCC(=O)NCc2cc(=O)n(C)c(=O)n2C)cc1F`: the max response was -6.78% (inactive).

As to `CCCC(O)(CCC)C(=O)NN(C(=O)CCl)c1cccc(C)c1`, the max response was 4.6% (inactive). As to `COc1ccc(/C=N\NC(=O)c2sc(N)nc2C)cc1OC`, the max response is 16.4% (active). For the compound `Cc1ccc(C(=O)/C=C/c2c(C)nn(-c3ccccc3)c2Cl)cc1`, the max response was 37.8% (active). For the compound `COc1ccc(-c2ccc(CCC(=O)O)n2NC(=O)c2ccc(C(C)(C)C)cc2)cc1`, the max response is 15.2% (inactive).

Turning to `COc1ccccc1NC(=O)C1CCN(C(=O)c2ccc(C(C)(C)C)cc2)CC1`, the max response was -1.21% (inactive). Under `Cc1cccc(N2CCN(C(=O)c3cccc(S(=O)(=O)N4CCc5ccccc5C4)c3)CC2C)c1` (configuration not stated) stands 1.1% (inactive); under `Cc1cc(-c2ccc(S(=O)(=O)N3CCc4ccccc4C3)s2)on1`, -3.48% (inactive).

In the case of `O=C(COC(=O)c1ccc(S(=O)(=O)N2CCc3ccccc3C2)cc1)NC(=O)NCc1ccco1`, the max response was 6.51% (inactive). Under `Cc1nc2c(c(=O)n1Cc1ccco1)c1nc3ccccc3nc1n2Cc1ccccc1` stands -2.66% (inactive); under `COc1ccc(S(=O)(=O)N2CCOC2CNC(=O)C(=O)NCc2ccc(F)cc2)cc1` (configuration not stated), -1.46% (inactive).

As for `Cc1ccc(S(=O)(=O)N(CC(=O)NN=C2CCN(C)CC2)c2ccc(F)cc2)cc1`, the max response is -0.935% (inactive). Turning to `Cc1ccc(C(=O)NC2CC(C)(C)NC(C)(C)C2)c(C)c1`, the max response is -4.92% (inactive). For `CCN(CC)S(=O)(=O)c1ccc(C(=O)N2CCN(C3=NS(=O)(=O)c4ccccc43)CC2)cc1`, the max response was 7.96% (inactive). For the compound `COc1ccc2nc(Nc3nc4ccc(NC(C)=O)cc4s3)sc2c1`, the max response is 6.12% (inactive). Under `CN(C)C(=S)Nc1ccc(Br)cc1Cl` stands -1.09% (inactive); under `COCCn1c(=NC(=O)c2ccccc2[N+](=O)[O-])sc2cc(S(C)(=O)=O)ccc21`, 25.9% (active); under `CN(Cc1cccnc1)C(=O)c1cc(COc2ccc3ncccc3c2)on1`, 7.18% (inactive). Next, `COc1ccc(-c2csc(NC(=O)COC(=O)c3ccc(Br)o3)n2)cc1`: 33.7% (active); `COc1ccc(NC(=O)c2cc(-c3cc(OC)c(OC)c(OC)c3)nc3ccccc23)c(OC)c1`: -6.98% (inactive); `NC(=O)NC(=O)CSc1nc2cc([N+](=O)[O-])ccc2n1-c1cccc(C(F)(F)F)c1`: -1.36% (inactive).
